# Screens as filed in PubChem.
# Compounds with a hit are over-represented: about 18% of the library has one in this group of screens.
# TDP1 block – qHTS Assay for Inhibitors of Tyrosyl-DNA Phosphodiesterase (TDP1) | recombinant TDP1, AlphaScreen DNA substrate cleavage | Potency, µM (doses to about 130 µM), most hits filed as inhibitors | actives 0.28% (n = 350,000) | AID 485290, 2010; note: nearly all actives have a fitted effect of over 40% in size
# Target sequence (Q9NUW8 whole entry, looked up): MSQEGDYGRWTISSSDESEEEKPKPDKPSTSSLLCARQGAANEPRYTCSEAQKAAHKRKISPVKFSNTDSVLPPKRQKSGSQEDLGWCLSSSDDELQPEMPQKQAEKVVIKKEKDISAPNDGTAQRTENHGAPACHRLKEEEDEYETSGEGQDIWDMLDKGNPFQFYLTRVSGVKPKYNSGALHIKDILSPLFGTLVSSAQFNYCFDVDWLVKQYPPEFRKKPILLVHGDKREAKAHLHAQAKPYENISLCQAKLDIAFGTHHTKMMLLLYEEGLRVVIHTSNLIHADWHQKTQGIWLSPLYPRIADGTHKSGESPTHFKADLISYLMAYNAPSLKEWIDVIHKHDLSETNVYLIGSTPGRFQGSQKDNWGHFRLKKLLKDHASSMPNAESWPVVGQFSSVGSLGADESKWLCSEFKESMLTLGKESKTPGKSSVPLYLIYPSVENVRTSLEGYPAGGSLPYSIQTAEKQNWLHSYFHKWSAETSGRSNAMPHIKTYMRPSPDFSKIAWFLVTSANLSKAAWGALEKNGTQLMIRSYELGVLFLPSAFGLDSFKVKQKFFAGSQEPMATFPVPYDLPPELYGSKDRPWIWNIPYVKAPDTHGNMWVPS
#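 Compounds were preincubated with Tdp1 (1 nM final) for 15 min at room temperature before substrate (15 nM final) started a 5 min reaction; beads (10 ug/ml final) were then added for 10 min before AlphaScreen detection.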
# Six1-Eya2 inh – qHTS Assay for Inhibitors of the Six1/Eya2 Interaction; Homeobox protein SIX1 (Homo sapiens) + Protein phosphatase EYA2 (Homo sapiens), …; AlphaScreen GST-Six1/His-Eya2 binding, biochemical; hits give low values; activity change, % (no concentration beside the values); actives 0.56% (n = 360,000); AID 651725, 2012; in the data active = activity change below about -65%; inconclusive = mostly about -30% to -63%
#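 Homogeneous AlphaScreen proximity assay pairing GST-Six1 with His-tagged Eya2 (added as 5X mix: 250 nM and 500 nM) in 50 mM Tris pH 8.0, 300 mM NaCl, 1 mM TCEP. Glutathione donor and nickel acceptor beads; 1 h, 37 °C, dark.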
# IL-1B inflam inh – qHTS for Inhibitors of Inflammasome Signaling: IL-1-beta AlphaLISA Primary Screen; THP-1 LPS/ATP IL-1B secretion, AlphaLISA, 16 h; hits give low values; activity change, % at 57.5 µM; actives 4.7% (n = 360,000); AID 743279, 2014; in the data active = activity change below about -50%; inconclusive = mostly about -30% to -49%
#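 THP-1 cells pretreated 1 hr with compounds (up to 57.5 uM final), then stimulated with LPS (250 ng/mL final) plus ATP (1.25 mM final); secreted IL-1B measured by AlphaLISA after 16 hr, decreased signal indicating inhibition.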
# CtBP-E1A inh – qHTS Assay for Inhibitors of the CtBP/E1A Interaction. AlphaScreen GST-E1A/His-CtBP binding, 1536-well; hits give low values. activity change, % (concentration not given with the values). actives 0.49% (n = 340,000). AID 651724, 2012; in the data active = activity change below about -65%; inconclusive = mostly about -30% to -63%
#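 AlphaScreen with 125 nM GST-E1A and 125 nM His-CtBP (5X stocks) in Tris pH 8.0, 300 mM NaCl, BSA, Tween 20, TCEP. Compounds preincubated 2 h at 37 deg C, then glutathione donor/nickel acceptor beads added for 1 h at 37 deg C in dark.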
# DT40 TDP1 no CPT – qHTS for Inhibitors of human tyrosyl-DNA phosphodiesterase 1 (TDP1): qHTS in cells in absence of CPT | DT40 Tdp1-/- hTDP1 cells, no CPT, ATP luminescence, 48 h | Potency, µM (titrated, usually from 46.2 µM), most hits filed as inhibitors | actives 15% (n = 420,000); note: nearly all actives have a fitted effect of over 55% in size
#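 Luminescent ATP content (CellTiter-Glo) served as the growth readout. Knockout chicken DT40 cells expressing human TDP1 were exposed to compounds without camptothecin for a minimum 48 hr at 37 °C.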
# TDP1 cell CPT – qHTS for Inhibitors of human tyrosyl-DNA phosphodiesterase 1 (TDP1): qHTS in cells in presence of CPT. chicken DT40 Tdp1-/-;hTDP1 cells + 20 nM CPT, ATP luminescence, 48 h. Potency, µM (highest dose often 46.2 µM), actives largely listed as inhibitors. actives 12% (n = 420,000). AID 686979, 2013; note: nearly all actives have a fitted effect of over 55% in size
#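 Chicken DT40 Tdp1-/- cells stably complemented with human TDP1 were seeded at 400 cells/well in medium containing 20 nM camptothecin, exposed to pin-transferred compounds, and grown at 37 °C for at least 48 hr. Viability was read as ATP luminescence.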
# Numbers stand for hits; i = inactive; ? = inconclusive; nt = no result shown; ! = a repeat was not active. Unless noted, calls come from the whole dose curve; as a rule, active = well fitted curve in the direction sought with a large enough effect; inconclusive = small, poorly fitted or top-dose-only effect, or another doubt; inactive = no such curve, though single readings can be large; an effect the other way counts as inactive or inconclusive.
SMILES,TDP1 block,Six1-Eya2 inh,IL-1B inflam inh,CtBP-E1A inh,DT40 TDP1 no CPT,TDP1 cell CPT
CC1(C)OC2C(CO)OC(n3cnc4c(=S)nc(N)[nH]c43)C2O1 (stereo not given),nt,i,i,i,14.6µM,11.6µM
COc1cccc(C(=O)O/N=C(\N)c2ccncc2)c1,i,i,i,i,i,i
COc1ccnc(CN(C)C(=O)C2CCC(=O)N(Cc3cccc(C(F)(F)F)c3)C2)c1 (stereo not given),i,i,i,i,i,i
COc1ccc(-c2cc(C(=O)OCC(=O)Nc3ccc4c(c3)OCO4)c3ccccc3n2)cc1,i,i,i,i,21µM,?
OC(c1ccccc1)C1CN(Cc2ccccc2)CCC1(O)c1ccccc1 (stereo not given),i,i,i,i,?,?
Cn1ncc(Cl)c1C(=O)Nc1cccc(Cl)c1,i,i,i,i,i,i
Cc1cc(=O)[nH]c(SCC(=O)c2ccccc2)c1C#N,i,i,i,i,i,i
Cn1cc(C(=O)N/N=C/c2c(O)ccc3ccccc23)ccc1=O,i,-89,i,nt,3.7µM,5.2µM
CCOC(=O)c1c(CN2CCN(C)CC2)oc2ccc(OC)cc12,i,i,?,i,i,i
O=C(OCC(=O)c1ccc(Cl)s1)c1cncc(Br)c1,i,i,i,nt,i,i
COc1cc(CNC(C)(C)CO)cc(Br)c1OCc1ccc(Cl)cc1,i,i,-114,i,?,?
O=c1[nH]cnc2c1ncn2Cc1ccc([N+](=O)[O-])cc1,i,i,i,nt,i,i
CCC(C)C(NC(=O)C1CCC(C)CC1)C(=O)NCCc1ccc(S(N)(=O)=O)cc1 (stereo not given),nt,i,i,nt,i,i
CC(C)(C)c1ccc(C(=O)CCCN2CCC(OC(c3ccccc3)c3ccccc3)CC2)cc1,i,nt,nt,nt,6µM,12µM
COc1ccc(-c2c(C#Cc3ccsc3)c3cc(-c4ccc(OC)c(F)c4)ccc3n2C)cc1,i,i,i,nt,?,?
COc1ccc(N2CCN(C(=O)c3ccc4c(c3)CC(c3ccccc3)OC4=O)CC2)cc1 (stereo not given),i,i,i,i,20.6µM,?
Cc1cc(C)nc(-n2nc(C)c(Oc3ccccc3O)c2C)n1,i,i,i,i,i,i
O=C(COCc1ccccc1)N[C@@H]1c2ccccc2CC[C@@H]1OCc1ccccc1,i,i,-51,i,?,?
COc1ccc(CCNC(=O)CN2C(=O)COc3ccc(S(=O)(=O)N4CCCC4)cc32)c(OC)c1,i,i,i,i,16.4µM!,18.4µM!
CCOc1nc2cnccc2n(CC(=O)Nc2c(F)c(F)cc(F)c2F)c1=O,i,i,i,nt,i,i
CN(C(=O)Cn1c(Cl)nc2c1c(=O)n(C)c(=O)n2C)C1CCS(=O)(=O)C1 (stereo not given),i,i,i,i,i,i
Cc1cccc(NC(=S)/N=C(\N)Nc2nc(C)c3ccc(C)cc3n2)c1,i,i,i,i,11.6µM,14.6µM
CC(C)(C)C1=C(C#N)C(c2ccncc2)C(C#N)=C(N)O1 (stereo not given),i,i,i,i,29µM,18µM
CCOC(=O)N(C)c1c(CC)nc2c(OCC(=O)C(C)(C)C)cccn12,nt,i,i,i,i,i
CC(=O)N1CC(C)Sc2ccc(S(=O)(=O)NCCc3cccc(C)c3)cc21 (stereo not given),i,i,i,i,14.6µM,?
SMILES,TDP1 block,Six1-Eya2 inh,IL-1B inflam inh,CtBP-E1A inh,DT40 TDP1 no CPT,TDP1 cell CPT
CCC(=O)Nc1ccc(Cl)c(NC(=O)c2ccc([N+](=O)[O-])cc2)c1,i,i,i,i,?,?
CC(=O)C1=CCC(c2ccc(Cl)cc2)N(S(=O)(=O)c2ccc(C)cc2)C1 (stereo not given),nt,i,-57!,i,16µM,?
CCN1CCN(C(=O)c2ccc3c(c2)N(Cc2ccc(F)cc2)C(=O)c2ccccc2S3(=O)=O)CC1,i,nt,nt,nt,?,?
O=C(Nc1nnc(-c2ccc(F)cc2)s1)Nc1ccccc1F,i,i,i,i,i,i
FC(F)(F)c1cc(-c2ccco2)nc(-n2cnc3ccccc32)n1,i,i,i,i,i,i
CCOC(=O)C1CCN(S(=O)(=O)c2ccc3c4c2CC(=O)N4CC(C)S3)CC1 (stereo not given),nt,i,i,i,?,20.6µM
CC(C)NC[C@H](O)c1ccc(O)c(O)c1,?,i,i,i,8.4µM!,4.7µM!
CCC[C@H]1CC(=O)C=C(c2ccsc2)ON1C(=O)OC(C)(C)C,nt,i,i,i,?,?
C=CCN(CC=C)Cc1cc(=O)oc2cc(C)ccc12,nt,i,i,i,?,i
CNS(=O)(=O)c1cccc(C(=O)OCC(=O)/C=C2/N(C)c3ccccc3C2(C)C)c1,i,i,i,i,18µM,21µM
CC(=O)/C(=N/Nc1ccccc1)Sc1nnc(CCc2ccccc2)n1-c1ccccc1,i,i,-76.1,i,18.4µM,11.6µM
Cc1ccc(-n2cc(-c3ccccc3)c3c(N4CCCCC4)ncnc32)cc1,i,nt,nt,nt,23.1µM,20.6µM
O=C(N/N=C/c1ccccn1)c1cc(-c2ccccc2Cl)n[nH]1,i,?,i,?,18.4µM,?
Cc1cc(C)nc(Nc2nc(C(N)Cc3ccc(C(F)(F)F)cc3)cs2)n1 (stereo not given),nt,i,-81.0,i,6.51µM,6.51µM
CC(C)c1ccc(NC(=O)c2cc3c(=O)[nH]c4ccccc4c3n2C)cc1,i,nt,nt,nt,15µM,6.5µM
